# Compounds without any hit were thinned out: in the full panel of roughly 79,000, 15% have a hit. A number with no mark means an inactive call. The source made the active and inactive calls. Rule as the data show it: active = growth inhibition above about 70%; inactive = the rest.
# Columns and labels:
# [1] = NCI Yeast Anticancer Drug Screen. Data for the rad52 strain (AID 147);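 also: 0% = growth of vehicle-treated control cultures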; details: S. cerevisiae rad52 mutant growth inhibition, hits give high values
# Summary of the method: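 Measured: yeast growth inhibition. System: strain with a defined DNA damage repair alteration. Reference: vehicle-treated control cultures.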
# [2] = NCI Yeast Anticancer Drug Screen. Data for the wt1 strain (AID 149);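 also: 0% = growth of vehicle-treated wt1 cultures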; details: S. cerevisiae wt1 strain (SPY 50644) growth inhibition, hits give high values
# Summary of the method: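 Growth inhibition read against vehicle controls after compound exposure of the wt1 yeast strain.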
# [3] = NCI Yeast Anticancer Drug Screen. Data for the rad50EPP+ strain (AID 151);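 also: 0% = growth of vehicle-treated control cultures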; details: S. cerevisiae rad50 mutant strain, hits give high values
# Summary of the method: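 One strain with a rad50 alteration (rad50EPP+) was compound-treated, its growth then compared to that of vehicle controls.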
# [4] = NCI Yeast Anticancer Drug Screen. Data for the mgt1 strain (AID 153); details: S. cerevisiae mgt1 mutant growth inhibition, hits give high values
# Summary of the method: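 After exposure of the mgt1 yeast mutant to compound, growth was measured and reported as inhibition compared with vehicle controls.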
# [5] = NCI Yeast Anticancer Drug Screen. Data for the rad50 strain (AID 155);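 also: 0% = growth of vehicle-only cultures of the same strain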; details: S. cerevisiae rad50 strain growth inhibition, hits give high values
# Summary of the method: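 Readout: growth inhibition relative to vehicle-treated cultures. Compound exposure was carried out in a genetically defined yeast strain deficient in DNA damage repair.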
# [6] = NCI Yeast Anticancer Drug Screen. Data for the mec2-1 strain (AID 157); details: S. cerevisiae mec2-1 strain, hits give high values
# Summary of the method: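 Test agents were screened against the mec2-1 yeast strain, with defined DNA repair or cell cycle alteration. Growth was scored as inhibition against vehicle-only controls.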
# [7] = NCI Yeast Anticancer Drug Screen. Data for the rad14 strain (AID 159);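 also: 0% = growth of vehicle-treated control cultures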; details: S. cerevisiae rad14 strain growth inhibition, hits give high values
# Summary of the method: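 Growth inhibition vs vehicle controls; genetically altered yeast strain (DNA damage repair defect) treated with test compounds.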
# [8] = NCI Yeast Anticancer Drug Screen. Data for the sgs1 mgt1 strain (AID 161);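 also: 0% = growth of cultures given vehicle only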; details: S. cerevisiae sgs1 mgt1 strain, hits give high values
# Summary of the method: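 Test agents were incubated with a DNA-repair-mutant yeast strain. Growth was then read and compared against vehicle-treated controls.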
# [9] = NCI Yeast Anticancer Drug Screen. Data for the CLN2oe strain (AID 163);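 also: 0% = growth of vehicle-only control cultures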; details: S. cerevisiae CLN2oe strain, hits give high values
# Summary of the method: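 Here, growth inhibition in a cell-cycle-altered yeast strain after compound exposure was quantified against vehicle control growth.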
# [10] = NCI Yeast Anticancer Drug Screen. Data for the cln2 rad14 strain (AID 165);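 also: 0% = growth equal to vehicle treated cultures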; details: S. cerevisiae cln2 rad14 strain, hits give high values
# Summary of the method: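 Growth of compound-exposed yeast (cln2 rad14 genotype) measured and expressed as inhibition relative to vehicle.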
# [11] = NCI Yeast Anticancer Drug Screen. Data for the bub3 strain (AID 167); details: S. cerevisiae bub3 mutant strain, hits give high values
# Summary of the method: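 Readout: yeast growth inhibition, expressed relative to vehicle-only wells. The test organism is a mutant strain from a panel with lesions in DNA repair or checkpoint genes.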
# [12] = NCI Yeast Anticancer Drug Screen. Data for the wt2 strain (AID 169);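 also: 0% = growth of vehicle-treated yeast cultures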; details: S. cerevisiae wt2 strain growth inhibition, hits give high values
# Summary of the method: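 Genetically defined yeast strains from a DNA-repair/cell-cycle panel were used. Compound-exposed yeast growth was measured, and the inhibition was calculated relative to vehicle treatment.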
# [13] = NCI Yeast Anticancer Drug Screen. Data for the mlh1 strain (AID 171);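 also: 0% = growth of vehicle-treated control cultures of the same strain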; details: S. cerevisiae mlh1 strain growth inhibition, hits give high values
# Summary of the method: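 Here the genetically defined yeast mutant is grown with each compound, and the extent to which its growth falls below that of vehicle-exposed cells is reported.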
# [14] = NCI Yeast Anticancer Drug Screen. Data for the sgs1 strain (AID 173);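 also: 0% = growth of vehicle-only control cultures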; details: S. cerevisiae sgs1 mutant, hits give high values
# Summary of the method: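 Relative growth inhibition, referenced to vehicle, was determined in a yeast strain with a defined alteration affecting DNA damage repair or cell cycle control after compound exposure.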
# [15] = NCI Yeast Anticancer Drug Screen. Data for the mlh1 rad18 strain (AID 175); details: S. cerevisiae mlh1 rad18 strain growth inhibition, hits give high values
# Summary of the method: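 In this whole-cell yeast screen, a strain with altered DNA damage repair is challenged with compound, and its growth is measured against matched vehicle-treated controls.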
# [16] = NCI Yeast Anticancer Drug Screen. Data for the rad18 strain (AID 177); details: S. cerevisiae rad18 mutant growth inhibition, hits give high values
# Summary of the method: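 Screen uses a yeast strain with a defined lesion in DNA damage repair; compound effect is read as loss of growth compared to untreated vehicle cultures.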
# [17] = at 5.0 µM (retest, dose inferred, filed as 0.5)
# [18] = at 50.0 µM (retest, dose inferred, filed as 5.0)
smiles,measurement,setting,value
BrCC[P+](c1ccccc1)(c1ccccc1)c1ccccc1,growth inhibition,[1]; at 1.2 µM,-39%
same,growth inhibition,[1]; at 3.7 µM,-45%
same,growth inhibition,[1]; at 11.0 µM,58%
same,growth inhibition,[1]; at 33.0 µM,94% (active)
same,growth inhibition,[1]; at 100.0 µM,96% (active)
same,growth inhibition,[2]; at 1.2 µM,-60%
same,growth inhibition,[2]; at 3.7 µM,-56%
same,growth inhibition,[2]; at 11.0 µM,-4%
same,growth inhibition,[2]; at 33.0 µM,96% (active)
same,growth inhibition,[2]; at 100.0 µM,98% (active)
same,growth inhibition,[3]; at 1.2 µM,-44%
same,growth inhibition,[3]; at 3.7 µM,-47%
same,growth inhibition,[3]; at 11.0 µM,19%
same,growth inhibition,[3]; at 33.0 µM,88% (active)
same,growth inhibition,[3]; at 100.0 µM,95% (active)
same,growth inhibition,[4]; at 1.2 µM,-61%
same,growth inhibition,[4]; at 3.7 µM,-53%
same,growth inhibition,[4]; at 11.0 µM,-7%
same,growth inhibition,[4]; at 33.0 µM,94% (active)
same,growth inhibition,[4]; at 100.0 µM,98% (active)
same,growth inhibition,[5]; at 1.2 µM,-36%
same,growth inhibition,[5]; at 3.7 µM,-30%
same,growth inhibition,[5]; [17],19%
same,growth inhibition,[5]; at 11.0 µM,54%
same,growth inhibition,[5]; at 33.0 µM,94% (active)
same,growth inhibition,[5]; [18],97% (active)
same,growth inhibition,[5]; at 50.0 µM,84.7% (active)
same,growth inhibition,[5]; at 100.0 µM,95% (active)
same,growth inhibition,[6]; at 1.2 µM,-74%
same,growth inhibition,[6]; at 3.7 µM,-63%
same,growth inhibition,[6]; [17],16%
same,growth inhibition,[6]; at 11.0 µM,14%
same,growth inhibition,[6]; at 33.0 µM,95% (active)
same,growth inhibition,[6]; [18],98% (active)
same,growth inhibition,[6]; at 50.0 µM,90.2% (active)
same,growth inhibition,[6]; at 100.0 µM,97% (active)
same,growth inhibition,[7]; at 1.2 µM,-32%
same,growth inhibition,[7]; at 3.7 µM,-52%
same,growth inhibition,[7]; at 11.0 µM,-16%
same,growth inhibition,[7]; at 33.0 µM,94% (active)
same,growth inhibition,[7]; at 100.0 µM,97% (active)
same,growth inhibition,[8]; [17],49%
same,growth inhibition,[8]; [18],99% (active)
same,growth inhibition,[8]; at 50.0 µM,87% (active)
same,growth inhibition,[9]; at 1.2 µM,-21%
same,growth inhibition,[9]; at 3.7 µM,-22%
same,growth inhibition,[9]; at 11.0 µM,2%
same,growth inhibition,[9]; at 33.0 µM,90% (active)
same,growth inhibition,[9]; at 100.0 µM,95% (active)
same,growth inhibition,[10]; [17],43%
same,growth inhibition,[10]; [18],98% (active)
same,growth inhibition,[10]; at 50.0 µM,73.8% (active)
same,growth inhibition,[11]; at 1.2 µM,-70%
same,growth inhibition,[11]; at 3.7 µM,-32%
same,growth inhibition,[11]; [17],47%
same,growth inhibition,[11]; at 11.0 µM,32%
same,growth inhibition,[11]; at 33.0 µM,93% (active)
same,growth inhibition,[11]; [18],98% (active)
same,growth inhibition,[11]; at 50.0 µM,87.8% (active)
same,growth inhibition,[11]; at 100.0 µM,97% (active)
same,growth inhibition,[12]; at 1.2 µM,-15%
same,growth inhibition,[12]; at 3.7 µM,-5%
same,growth inhibition,[12]; at 11.0 µM,15%
same,growth inhibition,[12]; at 33.0 µM,88% (active)
same,growth inhibition,[12]; at 100.0 µM,95% (active)
same,growth inhibition,[13]; at 1.2 µM,-38%
same,growth inhibition,[13]; at 3.7 µM,-70%
same,growth inhibition,[13]; at 11.0 µM,28%
same,growth inhibition,[13]; at 33.0 µM,93% (active)
same,growth inhibition,[13]; at 100.0 µM,97% (active)
same,growth inhibition,[14]; at 1.2 µM,-35%
same,growth inhibition,[14]; at 3.7 µM,-56%
same,growth inhibition,[14]; at 11.0 µM,-40%
same,growth inhibition,[14]; at 33.0 µM,89% (active)
same,growth inhibition,[14]; at 100.0 µM,94% (active)
same,growth inhibition,[15]; [17],5%
same,growth inhibition,[15]; [18],96% (active)
same,growth inhibition,[15]; at 50.0 µM,83.6% (active)
same,growth inhibition,[16]; at 1.2 µM,-59%
same,growth inhibition,[16]; at 3.7 µM,-42%
same,growth inhibition,[16]; at 11.0 µM,54%
same,growth inhibition,[16]; at 33.0 µM,95% (active)
same,growth inhibition,[16]; at 100.0 µM,95% (active)

# — PubChem BioAssay (NCI)
